Results on 17 molecules are retold here after PubChem BioAssay.

Molecules are shown by their SMILES. Activity calls are given as the source filed them. How the calls were made is not given here.

Chain of Pantothenate synthetase (Mycobacterium tuberculosis (strain ATCC 25618 / H37Rv)) (P9WIL5 whole entry, looked up): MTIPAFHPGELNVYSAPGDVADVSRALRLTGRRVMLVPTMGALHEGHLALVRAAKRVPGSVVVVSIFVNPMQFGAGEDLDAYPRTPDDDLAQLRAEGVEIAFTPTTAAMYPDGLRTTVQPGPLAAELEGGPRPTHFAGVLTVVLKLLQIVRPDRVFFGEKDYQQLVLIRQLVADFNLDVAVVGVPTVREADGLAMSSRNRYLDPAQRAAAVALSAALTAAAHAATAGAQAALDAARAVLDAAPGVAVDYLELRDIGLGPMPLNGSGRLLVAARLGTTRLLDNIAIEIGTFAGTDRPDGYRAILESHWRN

The assay has as its target Pantothenate synthetase (Mycobacterium tuberculosis (strain ATCC 25618 / H37Rv)) (UniProt P9WIL5). As to the kind of experiment: Recombinant Mtb pantothenate synthetase (PanC) inhibitors, coupled enzyme, confirmatory (AID 375).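 Further: 0% = full reaction with vehicle and 100% = no enzyme background.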 The note with it: coupled enzyme assay; at 10 µM, active compounds read high.
With `O=C(NCC1COc2ccccc2O1)C1CCCN(S(=O)(=O)c2cnc[nH]2)C1` (configuration not stated), the inhibition (as a rule, the relative decrease from the control value, in per cent) was 0% (inactive). Turning to `Cc1cc(/N=C/N(C)C)on1`, the inhibition is 0% (inactive).

As to `O=C(CCn1c(=O)oc2ccccc21)N1CCCCCC1`, the inhibition is 0% (inactive).

As to `S=c1nc(C2CC2)[nH]c2ccccc12`, the inhibition is 0% (inactive).

Regarding `COc1ccc(N2CCN(Cc3nc4ccccc4c(=O)[nH]3)CC2)cc1`, the inhibition was 0% (inactive).

Take `O=C(NCC1CCCO1)C1CCN(c2ccc(S(=O)(=O)N3CCCC3)cc2)CC1` (configuration not stated): the inhibition was 0% (inactive). On to `S=C(NCC1CCCO1)n1nnc2ccccc21` (configuration not stated), for which the inhibition was 6% (inactive). The value for `CC(=O)[C@H]1CC[C@H]2[C@@H]3CCC4=CC(=O)CC[C@]4(C)[C@H]3CC[C@]12C` was 5% (inactive); that for `O=C(NCc1ccco1)C1CCN(S(=O)(=O)N2CCC3(CC2)OCCO3)CC1` was 0% (inactive); that for `CCC(=O)N1CCN(CCN=CC2=C(O)CC(C)(C)CC2=O)CC1` was 0% (inactive). The value for `COc1ccc(C2C=C(c3ccccc3)Nc3ncnn32)cc1` (configuration not stated) was 4% (inactive); that for `COc1cc(NC2c3ccccc3C(=O)N2c2ccc(C)cn2)cc(OC)c1OC` (configuration not stated) was 0% (inactive).

Regarding `Cc1nc(C)c(C(=O)Nc2ccc(Oc3ccccc3)cc2)o1`, the inhibition is 0% (inactive). The value for `CN(CCc1ccccn1)C(=O)CCNC(=O)Cn1cnc2ccccc2c1=O` was 1% (inactive); that for `COc1ccccc1OCC(=O)N1CCN(c2ccccc2OC)CC1` was 0% (inactive); that for `COc1ccc(CCNC(=O)c2ccc(N3CCCC3=O)cc2)cc1OC` was 0% (inactive). To `CCOc1nc2ccccc2nc1NS(=O)(=O)c1ccccc1` belongs 1% (inactive).
